Results: PubChem BioAssay (Tox21)
Values joined by “and” are separate entries in the source; they are usually repeats but may differ in a detail not shown here. Equal values may be shown once. Records with an inconclusive call do not appear. Where a call stands in place of a potency, no number is given. More than one record can exist for a structure, and the calls need not agree. Active and inactive are the calls of the source. Calls follow the shape of the dose curve; as a rule, active = well fitted curve in the direction sought with a large enough effect in the repeat runs; inconclusive = weak or mixed curves; inactive = no such curve, though single readings can be large; an effect the other way counts as inactive or inconclusive.

How the values were obtained:
[1] = Caspase-3/7 induction in HepG2 cells by small molecules, qHTS assay (AID 1346978); also: nearly all actives have a fitted effect of over 15% in size; also: potency is read from the fitted curve at half-maximal effect
How it was run: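 Wild-type HepG2 cells, 2,000/well, settled 5 hr at 37 C and 5% CO2, then compound-treated for 17 hr; caspase-3/7 activity read by luminescent Caspase-Glo 3/7 after 30 min at room temperature.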

[2] = Caspase-3/7 induction in CHO-K1 cells by small molecules, qHTS cell viability counter screen (AID 1346979); also: nearly all actives have a fitted effect of over 35% in size; also: potency is read from the fitted curve at half-maximal effect
How it was run: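 Cytotoxicity counter screen run in parallel with the caspase-3/7 assay: CHO-K1 cells, 16hr compound treatment at 37C, then CellTiter-Fluor for 1hr before fluorescence reading.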

[3] = Caspase-3/7 induction in CHO-K1 cells by small molecules, qHTS assay (AID 1346980); also: nearly all actives have a fitted effect of over 15% in size
How it was run: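 Wild-type CHO-K1 cells exposed to compounds for 17hr at 37 C, 5% CO2. Caspase-3/7 activity then measured by Caspase-Glo 3/7 luminescence after 30min at room temperature.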

[4] = Caspase-3/7 induction in HepG2 cells by small molecules, qHTS cell viability counter screen (AID 1346981); also: series mostly up to about 92 µM; nearly all actives have a fitted effect of over 30% in size
How it was run: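 Steps: seed 2,000 HepG2 cells per well; incubate 5 hr at 37 C; pin-add compounds in DMSO; incubate 16 hr; add CellTiter-Fluor; after 1 hr at 37 C and 5% CO2, read fluorescence.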

[5] = biological target: Nuclear receptor subfamily 1 group I member 2 (Homo sapiens) (UniProt O75469); assay: Human pregnane X receptor (PXR) small molecule agonists, qHTS assay (AID 1346982); also: nearly all actives have a fitted effect of over 35% in size; also: potency is read from the fitted curve at half-maximal effect
How it was run: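 Agonist mode qHTS: PXR-Luc HepG2 cells plated 5 hr before DMSO-dissolved compounds were pinned in, cultured 24 hr at 37 C, 5% CO2; ONE-Glo luminescence readout.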

[6] = biological target: Cytochrome P450 2C19 (Homo sapiens) (UniProt P33261); assay: Cytochrome P450 Family 2 Subfamily C Member 19 (CYP2C19) small molecule antagonists: luciferase reporter qHTS assay (AID 1671197); also: nearly all actives have a fitted effect of over 65% in size; also: potency is read from the fitted curve at half-maximal effect
How it was run: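 P450-Glo CYP2C19 system: enzyme-substrate mix with compound 10 min at room temperature, then NADPH regeneration solution, 1 h at 37C. Proluciferin-to-luciferin conversion detected by luminescence after 20 min with detection reagent; ketoconazole as positive control.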

[7] = biological target: Nuclear receptor subfamily 1 group I member 2 (Rattus norvegicus) (UniProt Q9R1A7); assay: Rat pregnane X receptor (rPXR) activation by small molecules, qHTS assay (AID 1346983); details: rPXR luciferase reporter cells, One-Glo luminescence, 24 h; stronger effect = higher value; also: nearly all actives have a fitted effect of over 20% in size
How it was run: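 Cell-based rPXR activation assay: rPXR cells, 2,000 per well, rested 5hr at 37 C, then exposed to compounds in DMSO for 24 hr at 37 C. Luciferase activity read by One-Glo luminescence after 30 min at room temperature.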

[8] = biological target: Nuclear receptor subfamily 1 group I member 2 (Homo sapiens) (UniProt O75469); assay: CYP3A4 induction through human pregnane X receptor (PXR) by small molecules, qHTS assay (AID 1346984); also: nearly all actives have a fitted effect of over 40% in size
How it was run: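 Steps: seed DPX-2 cells, 5 hr at 37C; pin-transfer compounds; 24 hr at 37C; add Luciferin-IPA (3uM final), 3 hr at 37C; add One-Glo, 30 min RT; read luminescence.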

[9] = biological target: Nuclear receptor subfamily 1 group I member 2 (Homo sapiens) (UniProt O75469); assay: Human pregnane X receptor (PXR) activation by small molecules, qHTS assay (AID 1346985); also: nearly all actives have a fitted effect of over 40% in size
How it was run: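 DPX-2 cells (HepG2 co-transfected with a PXR response element and a CYP3A4-promoter luciferase construct) were seeded at 2,000 per well, rested 5 hr at 37C, then exposed to DMSO-dissolved compounds for 24 hr. Activation was read as luciferase luminescence.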

[10] = biological target: Cytochrome P450 2D6 (Homo sapiens) (UniProt P10635); assay: Cytochrome P450 Family 2 Subfamily D Member 6 (CYP2D6) small molecule antagonists: luciferase reporter qHTS assay (AID 1671196); also: nearly all actives have a fitted effect of over 50% in size; also: potency is read from the fitted curve at half-maximal effect
How it was run: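 P450-Glo format: CYP2D6 converts a proluciferin substrate to luciferin in an NADPH-driven reaction lasting 1 h at room temperature. Light output, proportional to CYP2D6 activity, reflects interference by test chemicals.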

Nuclear receptor subfamily 1 group I member 2 (Rattus norvegicus), sequence (Q9R1A7 whole entry, looked up): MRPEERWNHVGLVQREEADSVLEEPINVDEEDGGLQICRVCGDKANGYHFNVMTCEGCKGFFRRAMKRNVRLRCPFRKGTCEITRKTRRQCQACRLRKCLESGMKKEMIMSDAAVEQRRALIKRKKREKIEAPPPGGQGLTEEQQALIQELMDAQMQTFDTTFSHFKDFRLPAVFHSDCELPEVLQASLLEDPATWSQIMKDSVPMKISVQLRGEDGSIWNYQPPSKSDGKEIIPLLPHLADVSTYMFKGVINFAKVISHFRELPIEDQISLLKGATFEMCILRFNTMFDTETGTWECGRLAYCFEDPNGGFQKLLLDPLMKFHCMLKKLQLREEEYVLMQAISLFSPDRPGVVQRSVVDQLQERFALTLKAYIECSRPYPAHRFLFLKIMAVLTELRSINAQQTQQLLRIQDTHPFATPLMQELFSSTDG
Cytochrome P450 2C19 (Homo sapiens), sequence (P33261 whole entry, looked up): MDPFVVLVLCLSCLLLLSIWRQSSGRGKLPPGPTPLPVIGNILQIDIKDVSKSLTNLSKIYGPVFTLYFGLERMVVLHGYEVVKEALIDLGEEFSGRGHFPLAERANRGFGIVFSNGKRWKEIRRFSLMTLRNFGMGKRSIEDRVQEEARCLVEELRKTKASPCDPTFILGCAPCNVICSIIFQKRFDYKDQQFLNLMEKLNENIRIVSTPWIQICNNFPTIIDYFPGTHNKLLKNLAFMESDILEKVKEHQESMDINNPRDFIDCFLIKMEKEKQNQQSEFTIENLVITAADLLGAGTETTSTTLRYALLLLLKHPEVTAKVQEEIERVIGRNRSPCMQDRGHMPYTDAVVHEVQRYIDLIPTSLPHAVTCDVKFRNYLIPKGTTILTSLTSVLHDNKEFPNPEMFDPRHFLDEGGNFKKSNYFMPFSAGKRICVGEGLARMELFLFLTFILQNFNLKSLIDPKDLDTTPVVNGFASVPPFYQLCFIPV
Cytochrome P450 2D6 (Homo sapiens), sequence (P10635 whole entry, looked up): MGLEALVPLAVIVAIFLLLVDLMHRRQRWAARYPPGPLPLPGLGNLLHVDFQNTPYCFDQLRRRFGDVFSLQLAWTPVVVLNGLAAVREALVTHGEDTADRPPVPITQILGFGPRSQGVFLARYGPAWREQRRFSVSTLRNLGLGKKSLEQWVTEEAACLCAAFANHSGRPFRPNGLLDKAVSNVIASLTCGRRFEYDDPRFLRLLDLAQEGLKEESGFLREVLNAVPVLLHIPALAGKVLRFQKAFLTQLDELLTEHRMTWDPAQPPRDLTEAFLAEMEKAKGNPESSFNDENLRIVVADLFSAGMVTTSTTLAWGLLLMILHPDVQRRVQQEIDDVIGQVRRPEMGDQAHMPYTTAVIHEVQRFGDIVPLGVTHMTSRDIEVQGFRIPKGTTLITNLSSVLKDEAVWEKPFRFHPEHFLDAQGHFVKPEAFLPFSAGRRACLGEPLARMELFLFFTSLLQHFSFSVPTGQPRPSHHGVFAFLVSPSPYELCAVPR
Nuclear receptor subfamily 1 group I member 2 (Homo sapiens), sequence (O75469 whole entry, looked up): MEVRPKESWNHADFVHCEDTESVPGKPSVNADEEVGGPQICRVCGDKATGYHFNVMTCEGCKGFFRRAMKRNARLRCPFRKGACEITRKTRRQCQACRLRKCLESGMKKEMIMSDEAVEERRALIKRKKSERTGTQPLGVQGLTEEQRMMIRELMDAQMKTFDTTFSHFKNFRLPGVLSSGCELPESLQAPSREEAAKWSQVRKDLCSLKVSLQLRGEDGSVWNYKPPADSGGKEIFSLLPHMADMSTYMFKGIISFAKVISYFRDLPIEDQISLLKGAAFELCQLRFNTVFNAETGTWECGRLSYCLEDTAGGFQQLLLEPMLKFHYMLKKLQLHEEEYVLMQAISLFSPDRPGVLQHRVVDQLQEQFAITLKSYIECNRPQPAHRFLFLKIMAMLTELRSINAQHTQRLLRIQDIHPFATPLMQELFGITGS

Structure (SMILES)	Potency [1]	Potency [2]	outcome [3]	Potency [4]	Potency [5]	Potency [6]	max activation [7]	Potency [8]	outcome [9]	Potency [10]
c1ccc(Oc2ccccc2)cc1	inactive	inactive	inactive	inactive	inactive	inactive				
CCCCCCCCCCCCCCCC(=O)OC(C)C	inactive	inactive	inactive	inactive	inactive	inactive	-0.875% (inactive)	inactive	inactive	inactive
CCCCCCO	inactive	inactive	inactive	inactive	inactive	inactive				inactive
CC(C)CC(=O)CC(C)CC(C)C (stereo not given)	inactive	inactive	inactive	inactive	inactive	79.2 µM (active) and inactive				inactive
CCCCOC(=O)c1ccc(N)cc1	inactive	inactive	inactive	inactive	53.8 µM (active) and 23.7 µM (active)					
COCCOC(=O)c1ccccc1C(=O)OCCOC	inactive	inactive	inactive	inactive	inactive	22.6 µM (active) and 25.2 µM (active)				inactive
CC(C)CC(C)O (stereo not given)	inactive	inactive	inactive	inactive	inactive	inactive				inactive
Cc1ccc(C(C)C)c(O)c1	inactive	inactive	inactive	inactive	inactive	71 µM (active) and 34.7 µM (active)	-2.47% (inactive)	inactive	inactive	inactive
Cc1ccc([N+](=O)[O-])cc1S(=O)(=O)O	inactive	inactive	inactive	inactive		35.6 µM (active)				39.2 µM (active)
CC(=O)CCC=C(C)C	inactive	inactive	inactive	inactive		inactive				inactive
Clc1ccccn1	inactive	inactive	inactive	inactive		inactive				inactive
O=C1CCCC1	inactive	inactive	inactive	inactive		inactive				inactive
COc1ccc(N)c(C)c1	inactive	inactive	inactive	inactive	inactive	39.8 µM (active) and 39.9 µM (active)				8.9 µM (active) and 31.7 µM (active)
CCCCCCC=O	inactive	inactive	inactive	inactive		40.8 µM (active) and 39.9 µM (active)				inactive and 17.8 µM (active)
Nc1ccc(Cl)c(N)c1	inactive	inactive		inactive	61.3 µM (active)	11.3 µM (active) and 20 µM (active)				inactive
c1ccc2c(c1)Cc1ccccc1-2	inactive	inactive		inactive		inactive and 35.6 µM (active)				inactive
CCNC(=S)NCC	inactive	inactive		inactive	inactive	inactive				inactive
CC(=O)Oc1ccc(C)cc1	inactive	inactive		inactive	inactive	inactive	-1.62% (inactive)	inactive	inactive	inactive
CCCCC(C=O)CC (stereo not given)	inactive	inactive		inactive		inactive				inactive
OC1C(O)C(O)C(O)C(O)C1O (stereo not given)	inactive	inactive		inactive	inactive	inactive	-0.165% (inactive)	inactive	inactive	inactive
O=[N+]([O-])c1ccc2nc[nH]c2c1	inactive	inactive		inactive	inactive	inactive				inactive
CC(CCl)OP(=O)(OC(C)CCl)OC(C)CCl (stereo not given)	inactive	inactive		inactive	36.3 µM (active)	35.7 µM (active) and 21.1 µM (active)				inactive
CC(C)(C#N)c1cc(Cn2cncn2)cc(C(C)(C)C#N)c1	inactive	inactive		inactive		21.8 µM (active) and 15.5 µM (active)	0.273% (inactive)			inactive
O=C(O)c1ccc(S(=O)(=O)N(Cl)Cl)cc1		inactive	inactive	inactive	inactive	inactive	4.13% (inactive)	inactive	inactive	35.8 µM (active) and inactive
O=c1[nH]cnc2[nH]ncc12	inactive	inactive		inactive	inactive	inactive				inactive
CC(=O)OCc1ccco1	60.8 µM (active) and inactive	15.3 µM (active) and inactive	inactive	inactive		70.6 µM (active) and inactive				inactive
